Experimental findings from PubChem BioAssay (NCATS) are described below.

The structures appear in SMILES notation. Results filed as inconclusive are left out. Values without a mark were called inactive. Calls of active or inactive are those of the source. Calls come from the whole dose curve; as a rule, active = well fitted curve in the direction sought with a large enough effect; inconclusive = small, poorly fitted or top-dose-only effect, or another doubt; inactive = no such curve, though single readings can be large; an effect the other way counts as inactive or inconclusive.

Test [1] in a line: qHTS of pediatric cancer cell lines to identify multiple opportunities for drug repurposing: Primary screen for DAOY cells (AID 1347090).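 For activity change, negative = cytotoxic: series mostly up to about 46 µM; plate controls were DMSO for no effect and bortezomib for full effect.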 Note: nearly all actives have a fitted effect of over 55% in size. Note: potency is the fitted concentration of half-maximal effect. The procedure, abridged: (§1)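 Eight- or eleven-point concentration series, 48 h treatment at 37 degrees C in growth media; readout CellTiter-Glo luminescence. Potency and efficacy were taken from the concentration-response curves.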
A general note: qHTS replaces the single test concentration by a dilution series.

Test [2] in a line: qHTS of pediatric cancer cell lines to identify multiple opportunities for drug repurposing: Primary screen for SJ-GBM2 cells (AID 1347091).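 For activity change, negative = cytotoxic: plate controls were DMSO neutral control for no effect and bortezomib for full effect.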 Note: potency is the fitted concentration of half-maximal effect. The method, boiled down:
as §1

Test [3] in a line: qHTS of pediatric cancer cell lines to identify multiple opportunities for drug repurposing: Primary screen for A673 cells (AID 1347092). For activity change, negative = cytotoxic: % is set by controls: 0 for no effect and ±100 for the full control effect. Note: nearly all actives have a fitted effect of over 45% in size. Note: potency is the fitted concentration of half-maximal effect. The method, boiled down:
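Cells are plated, rested 5 h, dosed by pintool, incubated 48 h, then lysed with CellTiter-Glo and read by luminescence. DMSO is the neutral control; bortezomib at 2.3 uM final is the positive control.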

The nature of test [4]: qHTS of pediatric cancer cell lines to identify multiple opportunities for drug repurposing: Primary screen for SK-N-MC cells (AID 1347093). Note: potency is the fitted concentration of half-maximal effect. The procedure, abridged:
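Metabolically active cells were quantified by ATP-dependent luminescence (CellTiter-Glo, 15 min at room temperature) following 48 h treatment. Cells had been plated at 500-1,000 per well and settled for 5 h beforehand.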

The nature of test [5]: qHTS of pediatric cancer cell lines to identify multiple opportunities for drug repurposing: Primary screen for BT-37 cells (AID 1347094).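 For activity change, negative = cytotoxic: series mostly up to about 57 µM; plate controls were DMSO for no effect and bortezomib for full effect.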 Note: potency is the fitted concentration of half-maximal effect. The procedure, abridged: (§2)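 500-1,000 cells/well; 5 h pre-incubation 37 °C/5% CO2; compound pinned; 48 h; CellTiter-Glo, 15 min RT; luminescence. MIPE 11-pt from 0.78 nM, NPC 8-pt from 0.59 nM final. Bortezomib 2.3 µM final as positive control.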

Test [6] can be described thus: qHTS of pediatric cancer cell lines to identify multiple opportunities for drug repurposing: Primary screen for NB-EBc1 cells (AID 1347095).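 For activity change, negative = cytotoxic: plate controls were DMSO neutral control for no effect and bortezomib for full effect.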 Note: potency is the fitted concentration of half-maximal effect. The procedure, abridged: as §2
Test [7] in a line: qHTS of pediatric cancer cell lines to identify multiple opportunities for drug repurposing: Primary screen for U-2 OS cells (AID 1347096).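 For activity change, negative = cytotoxic: plate controls were DMSO wells for no effect and bortezomib positive control wells for full effect.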 Note: nearly all actives have a fitted effect of over 50% in size. Note: potency is the fitted concentration of half-maximal effect. The procedure, abridged: (§3)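 Cells (500-1,000/well) in growth media were settled 5 h at 37 degrees C, then given compounds for 48 h. Viability was read as CellTiter-Glo luminescence. Primary runs used MIPE at 11 points (0.78 nM-46 µM) and NPC at 8 points (0.59 nM-46 µM); follow-ups used 11 points.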

Test [8] is described as follows: qHTS of pediatric cancer cell lines to identify multiple opportunities for drug repurposing: Primary screen for SK-N-SH cells (AID 1347098). Note: nearly all actives have a fitted effect of over 65% in size. Note: potency is the fitted concentration of half-maximal effect. The procedure, abridged:
(§4)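 Cells (500-1,000/well) rested 5 h, then received compounds for 48 h; metabolically active cells were measured by CellTiter-Glo luminescence. Final concentrations spanned up to 46 µM (MIPE, 11-point) or 0.59 nM-46 µM (NPC, 8-point) in primary screens, 11-point in follow-ups.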

Test [9] can be described thus: qHTS of pediatric cancer cell lines to identify multiple opportunities for drug repurposing: Primary screen for NB1643 cells (AID 1347099). Note: nearly all actives have a fitted effect of over 50% in size. Note: potency is the fitted concentration of half-maximal effect. The method, boiled down: as §2
Test [10] is described as follows: qHTS of pediatric cancer cell lines to identify multiple opportunities for drug repurposing: Primary screen for LAN-5 cells (AID 1347100). Note: potency is the fitted concentration of half-maximal effect. The method, boiled down: as §3
Test [11] can be described thus: qHTS of pediatric cancer cell lines to identify multiple opportunities for drug repurposing: Primary screen for BT-12 cells (AID 1347101).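 For activity change, negative = cytotoxic: plate controls were DMSO for no effect and bortezomib positive control for full effect.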 Note: nearly all actives have a fitted effect of over 25% in size. Note: potency is the fitted concentration of half-maximal effect. The method, boiled down:
as §4

Test [12] is described as follows: qHTS of pediatric cancer cell lines to identify multiple opportunities for drug repurposing: Primary screen for Rh18 cells (AID 1347102). For activity change, negative = cytotoxic: % is set by controls: 0 for no effect and ±100 for the full control effect. Note: nearly all actives have a fitted effect of over 65% in size. Note: potency is the fitted concentration of half-maximal effect. The method, boiled down: as §3
The nature of test [13]: qHTS of pediatric cancer cell lines to identify multiple opportunities for drug repurposing: Primary screen for OHS-50 cells (AID 1347103).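 For activity change, negative = cytotoxic: plate controls were DMSO neutral control for no effect and bortezomib positive control for full effect.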 Note: nearly all actives have a fitted effect of over 40% in size. Note: potency is the fitted concentration of half-maximal effect. The procedure, abridged:
as §4

Test [14] can be described thus: qHTS of pediatric cancer cell lines to identify multiple opportunities for drug repurposing: Primary screen for RD cells (AID 1347104).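 For activity change, negative = cytotoxic: plate controls were DMSO for no effect and bortezomib for full effect.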 Note: nearly all actives have a fitted effect of over 55% in size. Note: potency is the fitted concentration of half-maximal effect. The method, boiled down: as §2
Test [15] in a line: qHTS of pediatric cancer cell lines to identify multiple opportunities for drug repurposing: Primary screen for MG 63 (6-TG R) cells (AID 1347105). For activity change, negative = cytotoxic: % is set by controls: 0 for no effect and ±100 for the full control effect. Note: nearly all actives have a fitted effect of over 50% in size. Note: potency is the fitted concentration of half-maximal effect. The procedure, abridged: as §2
Test [16] can be described thus: qHTS of pediatric cancer cell lines to identify multiple opportunities for drug repurposing: Primary screen for Rh41 cells (AID 1347108). Note: nearly all actives have a fitted effect of over 70% in size. Note: potency is the fitted concentration of half-maximal effect. The procedure, abridged: as §2
Test [17] in a line: qHTS of pediatric cancer cell lines to identify multiple opportunities for drug repurposing: Confirmatory screen for NB1643 cells (AID 1347109). Note: potency is the fitted concentration of half-maximal effect; nearly all actives have a fitted effect of over 45% in size. The method, boiled down: as §3
Test [18] can be described thus: qHTS of pediatric cancer cell lines to identify multiple opportunities for drug repurposing: Primary screen for control Hh wild type fibroblast cells (AID 1347106).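 Note: series mostly up to about 46 µM; % is set by controls: 0 for no effect and ±100 for the full control effect; a drop in luminescence marks cytotoxicity and a rise apparent proliferation; nearly all actives have a fitted effect of over 55% in size.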 The procedure, abridged:
as §3

Test [19] is described as follows: qHTS of pediatric cancer cell lines to identify multiple opportunities for drug repurposing: Primary screen for Rh30 cells (AID 1347107). Note: series mostly up to about 46 µM; % is set by controls: 0 for no effect and ±100 for the full control effect; nearly all actives have a fitted effect of over 75% in size. The method, boiled down: as §3
A short description of test [20]: qHTS of pediatric cancer cell lines to identify multiple opportunities for drug repurposing: Primary screen for Saos-2 cells (AID 1347097). For activity change, negative = cytotoxic: % is set by controls: 0 for no effect and ±100 for the full control effect. Note: nearly all actives have a fitted effect of over 40% in size. Note: potency is the fitted concentration of half-maximal effect. The procedure, abridged: as §2

As for `CO[C@H]1/C=C\O[C@@]2(C)Oc3c(C)c(O)c4c(O)c(c(C=NN5CCN(C6CCCC6)CC5)c(O)c4c3C2=O)NC(=O)C(C)=CC=C[C@H](C)[C@H](O)[C@@H](C)[C@@H](O)[C@@H](C)[C@H](OC(C)=O)[C@H]1C`, the Potency in test [1] was 0.296 µM (active); in test [3], 0.0296 µM (active); in test [4] it was 0.0059 µM (active); in test [5], 0.001 µM (active); in test [6] it was 0.001 µM (active); in [7] it was 2.35 µM (active). In addition, the Potency in test [8] is 0.0961 µM (active); in test [9], 0.0105 µM (active); in test [10], 0.001 µM (active); in test [11], 0.137 µM (active); in test [12], 0.118 µM (active); in test [13] it was 0.193 µM (active). Also, the Potency in test [14] was 0.209 µM (active); in test [15], 0.59 µM (active); in [16], 0.148 µM (active); in [17], 23.3 µM (active). Further, the Potency entry in test [2] is “inactive”.
Take `N[C@@H](CC(=O)N1CCn2c(nnc2C(F)(F)F)C1)Cc1cc(F)c(F)cc1F`: the Potency result in [1], in test [2], in [3], in [5], in test [6] and in [7] was “inactive” throughout. The Potency entry in test [11], in [12], in [13], in test [14], in test [15] and in [18] was “inactive” in each case. Besides, in test [19], the Potency entry was “inactive”. Moreover, the Potency is 18.7 µM (active) in [4] and 11.8 µM (active) in [9].
For the compound `Cc1ccc(S(=O)(=O)OCC(=O)Nc2ccc(C(=O)O)c(O)c2)cc1`, the Potency entry in test [1], in test [2], in test [5], in test [6], in test [7] and in test [20] was “inactive” each time. Moreover, the Potency entry in test [11], in test [12], in [15] and in test [18] was “inactive” throughout. Also, the Potency was 14.8 µM (active) in test [3], 9.35 µM (active) in test [4], 18.7 µM (active) in [9] and 2.35 µM (active) in test [10].
`COc1ccc(-c2oc3c(CC=C(C)C)c(O)cc(O)c3c(=O)c2O)cc1`: the Potency in test [1] is 23.5 µM (active); in [2], 18.7 µM (active); in test [3], 18.7 µM (active); in test [4] it was 9.35 µM (active); in test [6], 18.7 µM (active); in test [20], 23.5 µM (active). Also, the Potency in test [9] is 14.8 µM (active); in [14], 37.2 µM (active); in [16] it was 18.7 µM (active). In addition, the Potency entry in [5], in test [7], in [11], in test [12] and in test [18] was “inactive” each time.
As for `CNC1CCC(N(Cc2cccc(-c3ccncc3)c2)C(=O)c2sc3ccccc3c2Cl)CC1` (stereo unspecified), the Potency entry in test [1], in test [7] and in test [18] was “inactive” throughout. The Potency was 23.5 µM (active) in test [2]; 14.8 µM (active) in test [3]; 23.5 µM (active) in test [4]; 24.3 µM (active) in [5]; 26.4 µM (active) in test [6]; 26.4 µM (active) in test [20]. Moreover, the Potency is 24.1 µM (active) in [8]; 20.9 µM (active) in [9]; 30.6 µM (active) in test [11]; 23.5 µM (active) in [12]; 19.3 µM (active) in [13]; 18.7 µM (active) in test [14]. For the same compound, the Potency in test [15] is 29.6 µM (active).
Regarding `Nc1ncnc2c1ncn2[C@@H]1O[C@H](CO)[C@@H](O)[C@@H]1O`, the Potency in test [1] is 4.69 µM (active); in test [2] it was 2.35 µM (active); in test [3], 0.935 µM (active); in test [4], 0.833 µM (active); in test [5] it was 5.44 µM (active); in [6] it was 3.32 µM (active). For the same compound, the Potency in test [7] was 14.8 µM (active); in test [20] it was 2.96 µM (active); in [8] it was 15.2 µM (active); in test [9] it was 0.833 µM (active); in test [10], 1.48 µM (active); in test [11], 6.11 µM (active). Also, the Potency was 1.87 µM (active) in test [12]; 3.85 µM (active) in test [13]; 1.66 µM (active) in test [14]; 3.72 µM (active) in test [15]; 14.7 µM (active) in test [17]. Also, the Potency result in test [18] was “inactive”.
`CC[C@H](C)C(=O)O[C@H]1C[C@H](O)C=C2C=C[C@H](C)[C@H](CC[C@@H](O)C[C@@H](O)CC(=O)O)[C@H]21`: the Potency result in test [1], in [2], in [3], in test [4], in test [5] and in test [6] was “inactive” each time. Further, the Potency entry in [7], in [8], in test [10], in [11], in test [12] and in test [13] was “inactive” each time. Besides, the Potency result in test [14], in [15], in [19] and in [16] was “inactive” each time.
Take `CC[C@H]1OC(=O)[C@H](C)[C@@H](O[C@H]2C[C@@](C)(OC)[C@@H](O)[C@H](C)O2)[C@H](C)[C@@H](O[C@@H]2O[C@H](C)C[C@H](N(C)C)[C@H]2O)[C@](C)(O)C[C@H](C)C(=NOCOCCOC)[C@H](C)[C@@H](O)[C@]1(C)O`: the Potency result in [1], in test [2], in test [3], in [5], in test [6] and in test [7] was “inactive” in each case. The Potency entry in test [10], in test [11], in [12], in test [14], in test [15] and in [18] was “inactive” each time. Besides, the Potency entry in test [19] and in [16] was “inactive” throughout. In addition, the Potency in test [4] is 16.6 µM (active); in test [8] it was 30.4 µM (active).
As for `CC(C)=CCCC(C)=CCCC(C)=CCCC(C)=CCCC(C)=CCCC(C)=CCCC(C)=CCCC(C)=CCCC(C)=CCO`, the Potency result in test [1], in test [2], in test [3], in test [4], in test [5] and in [6] was “inactive” in each case. Further, the Potency result in [7], in test [20], in test [8], in [9], in test [10] and in test [11] was “inactive” in each case. Besides, the Potency entry in test [12], in test [13], in [14], in [15], in test [19] and in test [16] was “inactive” in each case.
For the compound `CN1CC(=O)N2C(Cc3c([nH]c4ccccc34)[C@H]2c2ccc3c(c2)OCO3)C1=O` (stereo partly specified), the Potency entry in test [1], in [2], in test [3], in test [4], in test [5] and in test [6] was “inactive” in each case. Moreover, the Potency result in [7], in test [10], in test [11], in [12], in test [14] and in test [18] was “inactive” each time. The Potency entry in [19] was “inactive”.
For `CO[C@H]1C=CO[C@@]2(C)Oc3c(C)c(O)c4c(O)c(c(C=NN5CCN(C)CC5)c(O)c4c3C2=O)NC(=O)C(C)=CC=C[C@H](C)[C@H](O)[C@@H](C)[C@@H](O)[C@@H](C)[C@H](OC(C)=O)[C@H]1C`, the activity change, negative = cytotoxic is -7.74% [at 9.22 µM] in [1]; 4.67% [at 9.22 µM] in [2]; 0.264% [at 9.22 µM] in test [3]; -4.39% [at 9.22 µM] in test [4]; -9.92% [at 11.5 µM] in test [5]; -7.84% [at 9.22 µM] in [6]. Also, the activity change, negative = cytotoxic in test [7] is -1.44% [at 9.22 µM]; in test [8], -10.6% [at 11.4 µM]; in test [9], 22.3% [at 9.22 µM]; in test [11], 2.32% [at 11.5 µM]; in test [13], -1.83% [at 11.5 µM]; in [15] it was -12.4% [at 9.22 µM]. The activity change, negative = cytotoxic is -5.37% [at 9.22 µM] in test [18] and -1.05% [at 9.22 µM] in test [19].
